From PubChem BioAssay (Tox21) come the findings set out here.

Unmarked numbers belong to inactive results. Calls of active or inactive are those of the source. The call rests on the fitted dose curve; in most records, active means well fitted curve in the direction sought with a large enough effect in the repeat runs; inconclusive means weak or mixed curves; inactive means flat fitted curve, though single readings scatter.
On the % scale 0 is the no-effect control and ±100 the full control effect.

The assay in a line: qHTS assay to test for compound auto fluorescence at 535 nm (green) in HEK293 cells (AID 720680). To be noted: green autofluorescence 485/535 nm; series mostly up to 91.3 µM. An excerpt:
U.S. Tox21 Program National Center for Advancing Translational Sciences [NCATS] NIH Chemical Genomics Center [NCGC] U.S. Environmental Protection Agency [EPA] National Institutes of Environmental Health Sciences [NIEHS] National Toxicology Program [NTP] U.S. Food and Drug Administration [FDA] Tox21 Assay Overview: Compound auto fluorescence often interferes with screening of the compound library against various biological targets and signaling pathways. Some of these compounds may have fluorophoric properties. Such properties may interfere with the assay outputs resulting in false positives and/or negatives. To decrease such complications and ensure the compound activities are relevant in terms of biological response, the Tox21 10K compound library was screened for auto fluorescence. From the fluorophores used as reporter signals in our screening assays, the auto fluorescence equivalencies of compounds against three fluorophores have been evaluated: Triamterene, Fluorescein and Rose Bengal sodium for blue, green and red fluorescence, respectively. The fluorescence intensities were measured using Excitation/Emission wavelengths at 405/460nm, 485/535nm and 540/590nm for blue, green and red labels, respectively. This assay includes the green fluorescence data.
Tox21 Assay Protocol Summary: 2,000 HEK293 cells in 5 uL of culture medium containing 10% dialyzed FBS per well were dispensed into black wall/clear bottom 1536-well plates using a Multidrop Combi Dispenser (Thermo Scientific). The assay plates were incubated for 4-5 hr at 37C to allow cell attachment to the well bottom, followed by the transfer of 23 nL compound or DMSO vehicle by a pintool work station (Kalypsys, San Diego, CA). After the assay plates were incubated overnight at 37C and 5% CO2, fluorescence intensities in the assay plates were measured by an Envision (PerkinElmer, Shelton, CT) plate reader using three labels for measuring blue, green and red fluorescence at […] 460, 535 and 590nm respectively.
Background: qHTS replaces the single test concentration by a dilution series.
For the compound `O=C(Cl)c1ccc(F)c(Cl)c1`, the outcome was inactive. On the same count and under the same terms, with `CO[C@@H]1COCC[C@@H]1N[C@@H]1CC[C@@](C(=O)N2CCc3ncc(C(F)(F)F)cc3C2)(C(C)C)C1` the entry was “inactive”; with `O=C1OC(=O)C2CC=CCC12` (stereo not given), “inactive”; with `CCOC(C)OCC`, “inactive”. Take `O=C(O)c1ccccc1-n1cc(C(=O)O)c(=O)c2cc(Nc3c(F)cc(F)cc3Cl)c(Cl)cc21`: the outcome was inactive. The same measure, in the same setting: with `CC1(C)CC(=O)CC(C)(C)N1` the entry was “inactive”; with `O=C1c2ccccc2C(=O)C1c1ccc2ccccc2n1`, “inactive”.

For the compound `C=CCCC`, the result was inactive. Same read-out and setting: with `CCCC1CCCC(=O)O1` (stereo not given) the entry was “inactive”; with `O=C(O)CCc1nc2ccccc2[nH]1`, “inactive”. Same read-out and setting: with `O=Cc1ccc([N+](=O)[O-])cc1` the entry was “inactive”; with `CCCCC(CC)COCCC#N` (stereo not given), “inactive”; with `O=C(O)c1cccnc1Nc1cccc(C(F)(F)F)c1`, “inactive”. In the case of `COc1ccc(/C=C/c2cc(OC)cc(=O)o2)cc1`, the outcome was inactive. On the same count and under the same terms, with `OCCc1ccncc1` the entry was “inactive”.

`COc1ccc(CN(CCN(C)C)c2ncccn2)cc1`: the compound was called inactive.

For the compound `CC(C)=CCC/C(C)=C/C=N/O`, the result was inactive. Take `O=[N+]([O-])c1ccc(Cl)cc1Cl`: the call was inactive.

For `O=C(NC1CCN(CCc2c[nH]c3ccccc23)CC1)c1ccccc1`, the compound was classed as inactive.

Take `Cc1cc(N)n(-c2ccccc2)n1`: the result was inactive. On to `CCC(C)CCCC(C)(C)O` (stereo not given), for which the compound was called inactive. Same read-out and setting: with `Cc1ccc(NC(=O)c2ccc(CN3CCN(C)CC3)cc2)cc1Nc1nccc(-c2cccnc2)n1` the entry was “inactive”; with `NC(=O)c1ccccc1`, “inactive”. As for `CCCCCC1CCC(=O)O1` (stereo not given), the call was inactive.

On to `CC(O)C(C)O` (stereo not given), for which the result was inactive. Still for that read-out and setting: with `CC(=O)Nc1ccccc1O` the entry was “inactive”; with `N#Cc1ccc(CC(=O)c2cccc(C(F)(F)F)c2)cc1`, “inactive”.

In the case of `Oc1ccc(CCNCCCCCCNCCc2ccccc2)cc1O`, the compound was called inactive. For `O=C(O)c1ccc2c(c1)nc(C(=O)NC1CCN(C3CC3)CC1)n2Cc1cc(-c2ccc(Cl)s2)on1`, the fluorescence, % of fluorescein was -0.0247% [at 18.6 µM].

On to `CC(CN=Cc1ccccc1O)N=Cc1ccccc1O` (stereo not given), for which the compound was called inactive. With `NC(=O)c1cc[n+](CC2=C(C(=O)[O-])N3C(=O)[C@@H](NC(=O)Cc4cccs4)[C@H]3SC2)cc1`, the fluorescence, % of fluorescein is 0.0094% [at 18.6 µM]. With `CC(C)CCCCCCCOC(=O)c1ccc(C(=O)OCCCCCCCC(C)C)c(C(=O)OCCCCCCCC(C)C)c1`, the compound was called inactive. Same read-out and setting: with `CC(=O)CC/C=C(\C)CC/C=C(\C)CC/C=C(\C)CCC=C(C)C` the entry was “inactive”; with `O=[N+]([O-])c1ccccc1CCO`, “inactive”; with `COC(=O)/C=C/C(C)=C\C=C\C(C)=C\C=C\C=C(C)\C=C\C=C(C)\C=C\C(=O)O`, “inactive”. Still for that read-out and setting: with `O=C(OC1C[C@H]2CC[C@@H](C1)[N+]21CCCC1)C(O)(c1ccccc1)c1ccccc1` (stereo not given in full) the entry was “inactive”; with `CCC[Si](OC)(OC)OC`, “inactive”. For `O=C(O)c1cccc(C(=O)O)c1C(=O)O`, the result was inactive.

Regarding `CC(=O)Nc1ccn(C2COC(COC(=O)c3ccccc3)O2)c(=O)n1` (stereo not given), the outcome was inactive. In the case of `CCCCCCCCCCCCSC#N`, the outcome was inactive.
